# Experimental data: PubChem BioAssay AID623868 (Vanderbilt High Throughput Screening Facility, 2012)
# The whole screen tested about 2,100 compounds, of which about 760 (36%) were called active.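 Rule for the calls: active = thallium-flux fluorescence traces judged by eye to show enhanced or reduced glutamate response, manual score 1 or -1, so both directions (some results past the limit were not filed as active); inactive = the rest, including fluorescent or raised-baseline compounds.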 Not all results are given here.
# Assay: non-GIRK thallium flux modulation in mGlu8 cells, confirmation, counter-screen for GIRK activator project, cell-based, HEK-293 rmGlu8, no GIRK (AID 623868);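 note: extra codes mark interference with 3 for fluorescent and 4 for baseline rise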
# Details: thallium flux fluorescence, at 10 µM, actives lie on both sides, codes: 1 enhancer, -1 blocker, 0 none, thallium stimulus containing EC20 glutamate
row,Structure (SMILES),manual score
1,CC(C)(C)C(=O)/C=c1\[nH]c(=O)/c(=C\c2ccc(F)cc2)s1,0.5 (inactive)
2,CCn1c(SCC(=O)c2cc(C)n(CC3CCCO3)c2C)nc2ccccc21 (configuration not stated),0 (inactive)
3,COC(=O)c1ccc(C)c(NC(=O)CN2C(=O)c3ccccc3S2(=O)=O)c1,0 (inactive)
4,COc1cccc(/C=N/n2c(=S)n(C)c3ccccc32)c1OC,0 (inactive)
5,Cc1ccccc1OCC(=O)NNC(=S)NC(=O)c1ccco1,1 (active)
6,CCCCN1C(=O)c2ccccc2C1C(=O)NC1CCCC1 (configuration not stated),0 (inactive)
7,COc1ccc(/C=N/NC(=O)c2nc(-c3ccccc3)cc(-c3ccccc3)n2)cc1,0 (inactive)
8,O=C1CS/C(=N\C(=O)N2c3ccccc3Sc3ccccc32)N1,0 (inactive)
9,COCCn1c(=S)[nH]c2cc(C(=O)N3CCN(c4ccc(F)cc4)CC3)ccc2c1=O,0 (inactive)
10,CCN(CC)c1ccc2cc(-c3nnc(-c4ccccc4)o3)c(=O)oc2c1,3 (inactive)
11,Cc1ccc(C)n1-c1ccc(-c2nnco2)cc1,0 (inactive)
12,CN(CCC#N)C(=O)CSc1ncnc2sc(-c3ccccc3)cc12,0 (inactive)
13,COc1ccc(C/C(C)=N/NC(=S)Nc2ccccc2)cc1,1 (active)
14,CC(C)Cc1nnc(NC(=O)CSc2nc(=O)cc(N)n2-c2ccccc2)s1,0 (inactive)
15,O=C(CSc1nc2ccccc2c(=O)n1CC1CCCO1)N1CCN(c2ccccc2)CC1 (configuration not stated),0 (inactive)
16,C/C(=N/NC(=O)c1ccncc1)c1cc2ccc(O)cc2oc1=O,0 (inactive)
17,CC1CCN(CC(O)COC2CCC(C(C)(C)C)CC2)CC1 (configuration not stated),0 (inactive)
18,COc1ccc2nc(NC(=S)N(C)C)sc2c1,1 (active)
19,CCOC(=O)Cn1c(=O)oc2cc(S(=O)(=O)NCCCc3ccccc3)ccc21,0 (inactive)
20,CCCn1c(=O)c2ccccc2n2c(SCC(=O)N3CCc4ccccc4C3)nnc12,-1 (active)
21,CCc1c(O)nc(SCC(=O)Nc2ccc(OC)cc2)n(C2CCCCC2)c1=O,0 (inactive)
22,CC(c1ccc(Cl)cc1)n1c(-c2ccc3ccccc3n2)n[nH]c1=S (configuration not stated),1 (active)
23,CCCN(CCC)C(=O)CSc1nc2ccccc2c(=O)n1C1CCCC1,-1 (active)
24,CCOc1cc2[nH]c(=S)n(C(C)C)c(=O)c2cc1OCC,1 (active)
25,O=C(CSc1nnc(-c2cccnc2)o1)OC1CCCCC1,-0.5 (inactive)
26,O=C(Nc1ccncc1)c1ccc2c(c1)C(=O)N(C1CCCCC1)C2=O,0 (inactive)

row,Structure (SMILES),manual score
1,CCOc1cc(C2NN=C(c3ccc(C)cc3)S2)ccc1O (configuration not stated),1 (active)
2,CC(C)(C)NC(=O)C(c1ccncc1)N(C(=O)c1csnn1)c1ccccc1 (configuration not stated),0 (inactive)
3,Cc1cc(=O)n2[nH]c(C)c(-c3ccccc3)c2n1,-0.5 (inactive)
4,O=C(CCc1ccccc1)NNC(=S)NC(=O)c1ccc(Cl)cc1,1 (active)
5,Cc1ccc(-c2[nH]nc3c2C(c2ccoc2)C(C#N)=C(N)O3)cc1C (configuration not stated),0 (inactive)
6,CC1(C)Cc2c(sc3[nH]c(=S)n(Cc4ccccc4)c(=O)c23)CO1,1 (active)
7,CC(C)CC(=O)NC(=S)N(Cc1ccccc1)Cc1ccccc1,1 (active)
8,Cn1c(=O)c2c(nc3sccn32)n(C)c1=O,0 (inactive)
9,Cc1ccc(C2CC2C(=O)NNC(=S)Nc2cccc(C)c2)cc1 (configuration not stated),1 (active)
10,CCC1(C)Cc2c(sc3[nH]c(=S)n(Cc4ccccc4)c(=O)c23)CO1 (configuration not stated),1 (active)
11,O=C(CCn1c(=O)oc2ccccc21)N1CCN(c2ccccc2Cl)CC1,0 (inactive)
12,CC1CCc2c(sc(NS(=O)(=O)c3ccccc3)c2C(=O)OC(C)C)C1 (configuration not stated),1 (active)
13,CCOc1ccccc1OCCCCCc1c(C)n[nH]c1C,0 (inactive)
14,O=C(CN1CCN(Cc2ccccc2)CC1)Nc1cccc(C(F)(F)F)c1,0 (inactive)
15,S=c1[nH]nc(-c2ccco2)n1/N=C/c1cccc(Cl)c1Cl,1 (active)
16,COc1cccc2sc(Nc3nnc(-c4cccs4)o3)nc12,1 (active)
17,Cc1ccc(-c2csc3ncnc(N4CCN(C(=O)c5ccccc5)CC4)c23)cc1,0 (inactive)
18,O=C(CSc1nc2ccccc2n1CCc1ccccc1)N1CCOCC1,0 (inactive)
19,O=C(CSc1ccccc1)N(c1ccc(Br)cc1)c1nccs1,0 (inactive)
20,Cc1ccc(NC(=O)CSc2nnc(CCNC(=O)OC(C)(C)C)o2)c(C)c1,0 (inactive)
21,O=C(NC(=S)Nc1ccccc1N1CCCC1)c1ccc([N+](=O)[O-])cc1,1 (active)
22,O=C(CCc1nc(-c2ccccc2F)no1)NCCN1CCN(Cc2ccccc2)CC1,0 (inactive)
23,CCOc1ccc(C2=NNC(c3cccs3)=Nc3ccc(OC)cc32)cc1,0 (inactive)
24,O=C(Nc1ccccc1N1CCCCC1)c1ccccc1F,0 (inactive)
25,c1ccc2c(Nc3nnc(-c4ccncc4)s3)cccc2c1,0 (inactive)
26,CCN(CC)c1ccc(NC(=O)c2nc3nc(C)cc(C(F)F)n3n2)cc1,0 (inactive)

row,Structure (SMILES),manual score
1,O=C1CN(C(=O)CSc2nc3cc(Cl)ccc3c(=O)n2Cc2ccccc2)c2ccccc2N1,1 (active)
2,COc1ccc(C(C)n2c(C)c3c(C)nnc(C)c3c2C)cc1 (configuration not stated),0 (inactive)
3,Cc1cccc(NC(=S)NC(=O)CCc2ccccc2)c1,1 (active)
4,O=c1oc(-c2ccc(Br)o2)nc2ccccc12,0 (inactive)
5,OC(c1ccccc1)C1CN(Cc2ccccc2)CCC1(O)c1ccccc1 (configuration not stated),0 (inactive)
6,S=c1nc[nH]c2c1sc1nc(-c3ccccc3)c3c(c12)CCCC3,1 (active)
7,CC(C)(C)c1ccc(C(=O)NC(=S)Nc2nc3c(s2)CCCC3)cc1,1 (active)
8,Cc1cccc(C(=O)NC(=S)NNC(=O)c2cccs2)c1,1 (active)
9,O=C1NC(=S)/C(=C\c2ccc(-c3ccccc3Cl)o2)S1,3 (inactive)
10,Cc1nn(CC(=O)Nc2ccc(Cl)c(S(=O)(=O)N(C)C)c2)c(C)c1[N+](=O)[O-],0 (inactive)
11,CN(C(=S)NC(=O)c1ccccc1Br)C1CCCCC1,1 (active)
12,CC/C(=N\NC(=S)Nc1ccc(OC)cc1)c1ccc(OC(F)F)cc1,1 (active)
13,CC(C)CNC(=S)NC(=O)c1ccccc1Cl,1 (active)
14,CCOC(=O)C1CCCN(c2ncnc3c2oc2ccccc23)C1 (configuration not stated),0 (inactive)
15,CCc1nc2cc(Cl)c(Cl)cc2[nH]1,0 (inactive)
16,CC(C)CN(C(=O)COC(=O)Cc1n[nH]c(=O)c2ccccc12)C1CCS(=O)(=O)C1 (configuration not stated),0 (inactive)
17,Cc1c(C(=O)O)[nH]c2c1C(=O)CC(c1ccc(Cl)cc1)C2 (configuration not stated),0 (inactive)
18,COCCN=c1scc(-c2cccs2)n1/N=C/c1ccc(O)c(O)c1O,0 (inactive)
19,COc1ccc(C)cc1NC(=O)C(=O)NNC(=O)c1ccco1,1 (active)
20,O=C(NC(=S)NCc1ccccc1)c1ccccc1F,1 (active)
21,CCCCn1c(=N)n(CC(O)COc2cccc(C)c2)c2ccccc21 (configuration not stated),0 (inactive)
22,Cc1c(C(=O)NCc2cccnc2)oc2ccc(S(=O)(=O)N3CCC4(CC3)OCCO4)cc12,0 (inactive)
23,O=c1c2ccccc2c(C=NCc2ccccn2)c(O)n1-c1ccccc1,0 (inactive)
24,CCOC(=O)CN1NC2(CCC(C(C)(C)C)CC2)NC1=S (configuration not stated),0 (inactive)
25,N#Cc1nc(Cc2ccccc2)oc1NCCc1ccccc1,0 (inactive)
